From PubChem BioAssay
Dicer processing: inhibitors of Dicer pre-microRNA processing, primary screen, biochemical, cat-ELCCA, chemiluminescence. cat-ELCCA pre-miR-21 Dicer processing; active compounds read high. z-score at 25 µM. 47,000 compounds, 6% hits. AID 1347074, 2019; in the data active = z-score above about 3, passing the limit was not always enough;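 note: plate controls were vehicle for no effect and no enzyme for full effect; higher signal means more uncleaved substrate so more Dicer inhibition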
Target sequence (Q9UPY3 whole entry, looked up): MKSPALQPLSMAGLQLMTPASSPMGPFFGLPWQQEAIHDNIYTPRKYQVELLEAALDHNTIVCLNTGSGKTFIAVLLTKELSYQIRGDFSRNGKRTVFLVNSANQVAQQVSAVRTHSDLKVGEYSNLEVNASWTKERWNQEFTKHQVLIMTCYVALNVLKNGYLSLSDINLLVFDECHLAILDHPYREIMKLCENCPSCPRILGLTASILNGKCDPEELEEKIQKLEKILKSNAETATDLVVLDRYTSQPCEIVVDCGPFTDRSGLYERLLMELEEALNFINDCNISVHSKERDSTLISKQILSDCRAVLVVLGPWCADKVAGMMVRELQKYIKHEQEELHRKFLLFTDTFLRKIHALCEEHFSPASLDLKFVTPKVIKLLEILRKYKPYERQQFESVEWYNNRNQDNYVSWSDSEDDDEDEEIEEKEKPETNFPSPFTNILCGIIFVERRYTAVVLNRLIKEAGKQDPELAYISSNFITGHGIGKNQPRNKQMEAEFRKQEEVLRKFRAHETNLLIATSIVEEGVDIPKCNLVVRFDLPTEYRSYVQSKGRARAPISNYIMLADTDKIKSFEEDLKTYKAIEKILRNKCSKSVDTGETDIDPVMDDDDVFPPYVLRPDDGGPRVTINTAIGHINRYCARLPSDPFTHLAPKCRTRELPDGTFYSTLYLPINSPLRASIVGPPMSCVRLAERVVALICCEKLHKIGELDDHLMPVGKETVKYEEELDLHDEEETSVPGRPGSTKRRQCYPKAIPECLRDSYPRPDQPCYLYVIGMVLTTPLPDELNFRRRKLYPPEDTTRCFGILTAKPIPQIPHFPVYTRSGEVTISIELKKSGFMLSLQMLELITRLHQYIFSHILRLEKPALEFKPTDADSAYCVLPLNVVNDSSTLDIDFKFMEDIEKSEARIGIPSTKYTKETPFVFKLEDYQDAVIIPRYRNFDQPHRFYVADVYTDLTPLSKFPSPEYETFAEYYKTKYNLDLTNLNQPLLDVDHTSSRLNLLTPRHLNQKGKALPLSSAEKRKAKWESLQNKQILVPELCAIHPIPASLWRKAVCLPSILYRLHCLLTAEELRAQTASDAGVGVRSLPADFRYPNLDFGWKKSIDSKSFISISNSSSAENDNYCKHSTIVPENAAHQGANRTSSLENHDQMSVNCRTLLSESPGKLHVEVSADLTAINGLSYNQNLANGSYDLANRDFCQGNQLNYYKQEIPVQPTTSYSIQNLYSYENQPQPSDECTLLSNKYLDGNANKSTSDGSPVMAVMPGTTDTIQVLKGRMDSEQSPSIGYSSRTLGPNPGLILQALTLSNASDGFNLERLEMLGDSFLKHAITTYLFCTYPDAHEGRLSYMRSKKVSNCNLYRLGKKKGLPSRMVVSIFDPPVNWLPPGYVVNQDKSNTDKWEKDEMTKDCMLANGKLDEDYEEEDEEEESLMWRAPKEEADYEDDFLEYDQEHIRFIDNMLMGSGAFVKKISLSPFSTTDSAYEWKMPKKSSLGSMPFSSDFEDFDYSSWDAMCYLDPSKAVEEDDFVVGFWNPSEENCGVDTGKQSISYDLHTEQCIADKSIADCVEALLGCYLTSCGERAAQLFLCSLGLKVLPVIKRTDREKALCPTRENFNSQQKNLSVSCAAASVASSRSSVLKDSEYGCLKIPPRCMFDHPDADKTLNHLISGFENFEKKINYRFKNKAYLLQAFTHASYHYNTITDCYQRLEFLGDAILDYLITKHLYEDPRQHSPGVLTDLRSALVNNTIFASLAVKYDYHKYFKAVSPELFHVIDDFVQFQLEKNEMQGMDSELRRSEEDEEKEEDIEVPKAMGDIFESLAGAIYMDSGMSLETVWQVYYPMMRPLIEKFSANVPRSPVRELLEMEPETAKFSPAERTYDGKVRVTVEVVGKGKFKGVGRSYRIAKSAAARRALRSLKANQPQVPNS
* marks the source's active call; other numbers are inactive results. Many of the other results were omitted from the sample, so hits are more common in it than they were.

SMILES	Dicer processing
COc1ccc(C2CC(C(F)(F)F)n3ncc(C(N)=O)c3N2)cc1 (centres undefined)	0.95
COc1ccc(COC(=O)C2=C(C)NC3=C(C(=O)CC(C)(C)C3)C2c2ccncc2)cc1 (centres undefined)	1.26
CSc1nc(-c2ccc(Cl)cc2)nc(SC)c1Cl	-0.21
O=C(Cn1nnc2sc3c(c2c1=O)CCCC3)Nc1ccccc1	0.74
Cc1cc(C)c(C(=O)CC(=O)c2ccccc2Cl)c(O)c1	1.36
c1csc(-c2nnc(N3CCOCC3)c3ccccc23)c1	0.89
O=C(/C=C/Nc1ccc(C(F)(F)F)cc1)c1ccc(F)cc1	2.39
N#C/C(=C\c1cccc(Cl)c1Cl)c1nc2ccccc2s1	-0.37
CCN(CC)c1cc(Cl)cc(Cl)c1	-0.94
CCOC(=O)CNC(=O)c1ccc(Cl)cc1	-0.21
CC(C)Cn1c(=O)oc2ccccc21	-0.3
C=CCOC(=O)C1=C(C)N=C2SCCC(=O)N2C1c1ccc(OC)cc1 (centres undefined)	0.02
Cc1ccc(-c2nnc3c4ccccc4c(C)nn23)cc1S(=O)(=O)N1CCN(c2ccccc2)CC1	2.53
CCN(CC)CCN1C(=O)C(=O)c2ccccc21	-0.56
O=c1c2cnn(-c3ccccc3)c2ncn1/N=C/c1ccc(OCc2ccccc2)cc1	-0.77
Cc1ccc2nc3c(nc2c1C)C(O)=C3O	4.23*
Cc1cc(S(=O)(=O)NN(C)c2cccc(Cl)c2C#N)cc(C)c1F	-0.13
COc1cc2nc3c4ccccc4n(C(C)C)c3nc2cc1OC	3.4*
CSc1nn(-c2ccccc2)cc1C(N)=S	-0.12
O=C(OCC1CC1)c1cnc(Sc2cc(C(F)(F)F)cc(C(F)(F)F)c2)nc1C(F)(F)F	17.3
O=C1CSc2nc(-c3ccccc3)c(-c3ccccc3)n21	-0.62
Cc1cc(Cl)cc2c1C(=O)/C(=C\c1cccnc1)S2	-0.04
CC(C)(CC(=O)O)CC(=O)N1CCCc2ccccc21	-0.68
CSc1ncnc2c1nnn2Cc1ccccc1	-0.78
O=[N+]([O-])/C=C/c1cc2sccc2s1	0.59
SMILES	Dicer processing
Nc1sc(-c2ccccc2)cc1-c1n[nH]c(=S)n1-c1ccc(F)cc1	-0.78
Cc1cc(NC(=O)NCC(O)c2ccccc2)c(C(F)(F)F)o1 (centres undefined)	-1.27
N#CC1=CNc2ccccc2N=C1N	0.36
CCOC(=O)C1=C(C)Nc2ncnn2C1c1ccc(OC)c(OC)c1 (centres undefined)	0.01
CCOC(=O)C1=C(c2ccccc2)Nc2ncnn2C1c1cccc(Br)c1 (centres undefined)	3.25*
O=C(NCc1ccccc1)C1CCC(C(=O)NCc2ccccc2)N1 (centres undefined)	-0.39
Cn1c(=O)c2c(ncn2CC(=O)Nc2ccc3c(c2)OCCO3)n(C)c1=O	0.53
Cn1c(Sc2nc3ccc(Cl)cc3s2)nnc1-c1ccc(Cl)cc1Cl	1.23
CC(c1ccccc1)n1c(SCC(=O)N2CCOCC2)n[nH]c1=O (centres undefined)	13*
O=C(c1ccc(Br)cc1)c1cc2c(cc1Br)OCCCO2	1.2
Cc1cc(Br)cnc1N=CN(C)C	3.01*
Oc1ccccc1C1=Nc2ccccc2N=C(C(F)(F)F)C1	2.56
CN(C)C(=S)SCc1ccc(C(=O)Oc2c(Cl)cccc2Cl)cc1	0.48
Cc1cccc(Nc2nc(-c3ccncc3)cs2)n1	2.07
CCOC(=S)SCc1c(F)cccc1Cl	4.26*
CC(C)Oc1ccccc1-c1nc(SCC(=O)c2ccc(Br)cc2)n[nH]1	-1.15
Cc1ccc(C(=O)/C=C/S/C=C/C(=O)c2ccc(C)cc2)cc1	-1.9
COC(=O)C1=C(C(=O)c2ccc(C)cc2)C(c2ccccc2OC)n2nnnc2N1 (centres undefined)	0.5
CCc1ccc(S(=O)(=O)Nc2ccc3oc(=O)sc3c2)cc1	7.88*
CCN1C(=O)C2(/C(=C(/O)c3ccc(C)c(F)c3)C(=O)C(=O)N2CCOC)c2ccccc21 (centres undefined)	8.73*
COC(=O)c1sc(C(C)(C)C)cc1NS(=O)(=O)c1ccc(OC)cc1	-0.67
O=c1nc(-c2ccc(Cl)cc2)oc2ccccc12	0.94
CC1CC2(C)C(O)CCC2C2CCc3cc(O)ccc3C12 (centres undefined)	1.25
CC1CN=C(SCc2ccc(Cl)cc2)N1 (centres undefined)	2.29
CCCc1cc(=O)[nH]c(SCC(=O)Nc2ccc(F)c(Cl)c2)n1	3.13*
SMILES	Dicer processing
COc1ccc(C2C(C(=O)c3cc4ccccc4o3)=C(O)C(=O)N2CCN(C)C)cc1 (centres undefined)	-1.31
CC1CCN(C(=O)N2c3ccccc3Sc3ccccc32)CC1	-0.44
CCOC(=O)c1c(N2C(=O)CCC2=O)sc(C)c1-c1ccccc1	-0.23
C=CCOC(=O)C1=C(C)NC2=C(C(=O)CCC2)C1c1ccccc1OCCC (centres undefined)	-0.83
COc1cc(/C=N/NC(=O)c2cc(-c3ccccc3)sc2N)cc(OC)c1OC	-2.46
COc1ccc(-c2c(C(F)(F)F)oc3cc(O)cc(O)c3c2=O)cc1	5.28*
Cc1nc2ccccn2c1-c1ccnc(SCC(=O)Nc2ccc(F)cc2)n1	-0.85
O=C(Nc1ccc(OC(=O)N(c2ccccc2)c2ccccc2)cc1)N1CCOCC1	3.88*
CC1=NN(c2ccccc2)C(=O)C1C(=O)c1ccc(Br)cc1 (centres undefined)	-2.79
Cc1ccc(CN2C(=O)C(O)(c3c(C)[nH]c4ccccc34)c3ccccc32)cc1 (centres undefined)	1.36
COc1ccc(C2=NN(C(=O)CCCC(=O)O)C(c3ccc(F)cc3)C2)cc1OC (centres undefined)	3.78*
CCOc1ccc(/C(O)=C2/C(=O)C(=O)N(CCCOC)C23C(=O)N(CC)c2ccccc23)cc1 (centres undefined)	-7.44
CC1=CC(C)(C)Nc2ccc(OC(=O)c3ccc(F)cc3)cc21	2.19
Cc1ccc(C)c(S(=O)(=O)Nc2ccc3oc(C)c(C(=O)O)c3c2)c1	-0.8
COc1ccc(OCc2nnc(NC(=O)Nc3ccc(F)cc3)s2)cc1	1.87
Cc1ccc(Cl)cc1N1C(=O)c2ccncc2C1=O	3.42*
Nc1cc2cc([N+](=O)[O-])ccc2oc1=O	-0.37
CSc1c(CC(=O)Nc2ccccc2)n(C)c2ccccc12	3.69*
COc1ccc(C2N=C(N)Nc3nc(=O)c4ccccc4n32)cc1 (centres undefined)	0.1
Nc1ccc(Sc2nc3ccccc3s2)cc1	5.2*
Fc1ccc(Cc2cn3cc(-c4ccc(F)cc4)nc3s2)cc1	3.94*
C=CCNC(=S)N(CCC#N)C1CCCCC1	-1.21
CC(=O)c1ccc(OCc2cccc(C(=O)N3CCN(c4ncccc4C(F)(F)F)CC3)c2)cc1	-0.77
Cc1nonc1NC(=O)OC1CCCCC1	3.42*
O=C1c2cccc3c(N4CCOCC4)ccc(c23)C(=O)N1c1ccc(O)cc1	0.92
Cn1c(=O)c2c(nc(Oc3ccccc3)n2Cc2ccc(Br)cc2)n(C)c1=O	-0.52
N/C(COc1ccccc1Cl)=N\O	-0.95
CCOC(=O)CSc1nc(N2CCOCC2)c2c(c1C#N)CC(C)(C)OC2	-1.34
CCC(=O)Nc1sc2c(c1C(=O)Nc1ccc(Cl)cc1)CCC2	0.55
CSc1ncccc1C(=O)Nc1ccc2c(c1)C(=O)OC2	-0.23
